Laboratory results published in PubChem BioAssay AID463173 (ICCB-Longwood Screening Facility, Harvard Medical School, 2010).
In all, about 52,000 compounds went through this assay and about 4,300 (8.3%) were called active. The sample as a whole holds a higher share of actives than the screen did. Unmarked numbers belong to inactive results. Rule as the data show it: active = survival mostly below about 52% (no sharp cut-off); inactive = mostly above about 56%.

System: DeltatarO mutant
Assay: S. aureus survival, RN4220 and DeltatarO strains – OD600, teichoic acid synthesis inhibitors, primary screen (AID 463173)
Details: S. aureus RN4220 wild type/DeltatarO growth, OD600, 18 h, hits give low values, screened at 18.75 µg/mL (by protocol)

Compared with `O=C(Nc1ccccc1)c1ccncc1`, `O=C(NCc1ccncc1)C1CCN(C(=O)c2cccc(Cl)c2)CC1` is lower in survival: 97% for the first, 74% for the second.

First: CC(=O)Nc1ccc(S(=O)(=O)Nc2cccc(-c3ccc(N4CCCCCC4)nn3)c2)cc1
Second: CC(=O)Nc1ccc(NC(=O)C2CCN(c3c(NC(C)=O)c(C)nn3-c3ccccc3)CC2)cc1
The survival of the first is higher: 83% for the first, 67% for the second.

Going from `Cc1onc2c1C(=O)CC(C)(C)C2` to `Cc1nc(N)sc1C(C)(C)C`, the survival rises from 73% to 86%.

Going from `Cc1cc(C)c2c(=O)cc(C(=O)NCc3ccc(S(N)(=O)=O)cc3)oc2c1` to `Cc1ccc(CNC(=O)C2CCC(CNS(=O)(=O)c3ccc4c(c3)CCCC(=O)N4)CC2)cc1` (stereo not drawn), the survival falls from 117% to 79%.

Going from `Cc1ccc(F)cc1NC(=O)CSc1nc(-c2cccs2)cc(C(F)(F)F)n1` to `Cc1ccc(NC(=O)Cn2c(SCc3cccc(F)c3)nc3ccncc32)c(C)c1`, the survival rises from 68% to 83%.

Compared with `CC(=O)N1CCOc2cc(S(=O)(=O)NCc3ccccc3Cl)c(Cl)cc21`, `CCC(=O)N1CCc2cc(Br)cc(S(=O)(=O)CCC(=O)NCc3ccc(F)cc3)c21` is higher in survival: 76% for the first, 80% for the second.

Compared with `Cc1nc2sccn2c(=O)c1S(=O)(=O)Nc1ccc(N2CCOCC2)cc1`, `O=C(Nc1ccc(N2CCOCC2)cc1)c1ncn[nH]1` is higher in survival: 62% for the first, 86% for the second.

Going from `CCOC(=O)c1ccc(NC(=O)CN2C(=O)C(C)(C)c3ccccc32)cc1` to `CCc1ccc(NC(=O)CN2C(=O)CC(c3ccccc3)Sc3ccccc32)cc1` (stereo not drawn), the survival falls from 115% to 113%.

Going from `CCN(C(=O)Cn1c(SCC(=O)NCc2ccccc2)nc2ccccc21)c1cccc(C)c1` to `CCC(=O)Nc1ccccc1-c1nc2ccccc2n(Cc2cccc(Br)c2)c1=O`, the survival falls from 65% to 49%.

Going from `COc1ccc(-c2ccc(=O)n(CC(=O)NCCc3ccccc3)n2)cc1` to `CCOc1ccc(CNC(=O)Cn2c(=O)c3cccn3c3ccccc32)cc1`, the survival falls from 70% to 60%.

First: CCCC(CCC)C(=O)Nc1ccc(NC(=O)c2ccco2)cc1
Second: CCOC(=O)c1[nH]c(C)c(CCC(=O)NCc2ccc(OC(C)C)cc2)c1C
The survival of the first is higher: 98% for the first, 80% for the second.

First: CCOc1cccc2cc(-c3nc4ccc(C(=O)O)cc4[nH]3)c(=O)oc12
Second: CN1CCN(Cc2c(O)ccc3cc(-c4ccccc4)c(=O)oc23)CC1
The survival of the first is lower: 69% for the first, 105% for the second.

Compared with `Cc1ccc2c(c1)N(C(=O)N1CCC(C(=O)NCc3cccs3)CC1)CC(C)O2` (stereo not drawn), `CC(=O)Nc1c(C)nn(-c2ccccc2)c1N1CCC(C(=O)NCc2cccc(Cl)c2)CC1` is lower in survival: 91% for the first, 84% for the second.

Compared with `O=C(NCCCN1CCN(c2ccccc2)CC1)c1sc2ncccc2c1-n1cccc1`, `COc1ccc(N2CCN(CCCNC(=O)c3sc4ncccc4c3-n3cccc3)CC2)cc1` is higher in survival: 91% for the first, 101% for the second.

Compared with `O=C(NCCCN1CCCCC1)c1sc2ncccc2c1-n1cccc1`, `Cc1cc(C)c2c(-n3cccc3)c(C(=O)NCCCN3CCCCC3C)sc2n1` (stereo not drawn) is higher in survival: 92% for the first, 93% for the second.

Going from `CC1=C(C(=O)OC2CCCC2)C(c2ccccc2Cl)CC(=O)N1` (stereo not drawn) to `CC(=O)Nc1c(C)nn(-c2ccccc2)c1N1CCC(C(=O)Nc2ccc(F)cc2Cl)CC1`, the survival rises from 70% to 76%.

Compared with `CN1CCc2nc3sc(C(=O)c4ccc(F)cc4)c(N)c3cc2C1`, `CCOC(=O)c1cccc(Nc2c3c(nc4ccccc24)CCC3)c1` is lower in survival: 71% for the first, 68% for the second.

Going from `COc1ccc(CCNC(=O)C(C)n2nc(C)c3sc4ccccc4c3c2=O)c(OC)c1` (stereo not drawn) to `Cc1ccc(C)c(Cn2c(=O)n(CCc3ccccc3)c(=O)c3c(C)c(C)sc32)c1`, the survival rises from 58% to 112%.

First: COc1cc2nc(C3CCC3)n(N)c(=O)c2cc1OC
Second: COc1ccc(OC)c(C2CC(=O)Nc3c2c(=O)n(C)c2ncnn32)c1 (stereo not drawn)
The survival of the first is lower: 75% for the first, 166% for the second.

Compared with `O=C(CN1C(=O)C2CCCCN2c2ccc(C(=O)N3CCCC3)cc21)NCc1cccc(Cl)c1` (stereo not drawn), `O=C(NC1CC(=O)N(c2ccc(F)cc2)C1)c1ccc(S(=O)(=O)N2CCCCC2)cc1` (stereo not drawn) is higher in survival: 68% for the first, 75% for the second.

Compared with `Cc1cccc(Cn2c(=O)n(CCc3ccccc3)c(=O)c3c(C)c(C)sc32)c1`, `Cc1sc2c(c1C)c(=O)n(CCc1ccccc1)c(=O)n2Cc1ccc(F)cc1` is lower in survival: 111% for the first, 52% for the second.

First: Cc1sc2c(c1C)c(=O)n(CCc1ccccc1)c(=O)n2Cc1ccccc1Cl
Second: Cc1oc(-c2ccc(C(=O)N(C)Cc3ccccc3)cc2)nc1CN1CCc2ccccc21
The survival of the first is lower: 103% for the first, 119% for the second.

Going from `COc1ccc(C2CC(=O)N(Cc3ccc(F)cc3)c3ccccc3S2)cc1OC` (stereo not drawn) to `COc1cc(C2CC(=O)N(Cc3ccc(F)cc3)c3ccccc3S2)cc(OC)c1OC` (stereo not drawn), the survival falls from 100% to 75%.

Compared with `O=C1CC(c2ccccc2)Sc2ccccc2N1Cc1ccccc1F` (stereo not drawn), `COc1cc(C2CC(=O)N(Cc3cccc(F)c3)c3ccccc3S2)cc(OC)c1OC` (stereo not drawn) is higher in survival: 96% for the first, 103% for the second.

First: COc1ccc(C2CC(=O)N(CC(=O)Nc3cc(C)ccc3C)c3ccccc3S2)cc1 (stereo not drawn)
Second: COc1ccc2c(c1)c(=O)c(C(=O)c1ccc(C)c(C)c1)cn2CC(=O)Nc1ccc2c(c1)OCCO2
The survival of the first is higher: 79% for the first, 76% for the second.

Compared with `CCOc1ccc(NC(=O)Cn2cc(C(=O)c3ccc(CC)cc3)c(=O)c3cc(OC)c(OC)cc32)cc1`, `CCOC(=O)c1ccc(NC(=O)CCc2c(C)nc3c(-c4ccc(F)cc4)c(C)nn3c2C)cc1` is lower in survival: 98% for the first, 61% for the second.

Compared with `COc1ccccc1N1CCN(C(=O)c2ccc(Nc3nc4ccccc4n4nnnc34)cc2)CC1`, `O=C(Nc1c(C(=O)N2CCN(c3ccc(F)cc3)CC2)oc2ccccc12)c1c(F)cccc1F` is higher in survival: 59% for the first, 95% for the second.

Going from `COc1cccc(C(c2sc3nc(-c4ccco4)nn3c2O)N2CCCC2)c1` (stereo not drawn) to `COc1ccc(OC)c2sc(N3CCN(C(=O)c4ccco4)CC3)nc12`, the survival rises from 71% to 87%.

Compared with `Cc1ccc(C)c2sc(N3CCN(C(=O)c4ccco4)CC3)nc12`, `COc1ccc(OC)c2sc(N3CCN(C(=O)C4COc5ccccc5O4)CC3)nc12` (stereo not drawn) is lower in survival: 134% for the first, 88% for the second.

Going from `COc1ccc(OC)c2sc(N3CCN(C(=O)C(C)(C)C)CC3)nc12` to `COc1ccc(Nc2c3c(nc4ccc(NC(=O)c5cc(Cl)ccc5OC)cc24)CCCC3)cc1OC`, the survival falls from 89% to 70%.

First: CCn1cc(S(=O)(=O)c2cccc(C)c2)c(=O)c2cc(F)c(N3CCCCC3C)cc21 (stereo not drawn)
Second: CCn1cc(C(=O)NCCc2ccc(Cl)cc2)c(=O)c2cc(S(=O)(=O)N(C)C3CCCCC3)ccc21
The survival of the first is lower: 83% for the first, 84% for the second.

First: CCc1ccc2[nH]c(=O)c(C(c3nnnn3C(C)(C)C)N3CCc4ccccc43)cc2c1 (stereo not drawn)
Second: CC(=O)Nc1c(C)nn(-c2ccccc2)c1N1CCC(C(=O)Nc2ccc(C)cc2Cl)CC1
The survival of the first is higher: 96% for the first, 72% for the second.

Compared with `Cc1ccc(-n2nc3ccc(NC(=O)Cc4ccc(Cl)cc4)cc3n2)cc1`, `CC(=O)Nc1c(C)nn(-c2ccccc2)c1N1CCC(C(=O)NCc2ccc(Cl)cc2)CC1` is lower in survival: 79% for the first, 72% for the second.

Compared with `Fc1ccccc1Nc1c2c(nc3ccccc13)CCC2`, `COc1cc(Cl)c(C)cc1Nc1c2c(nc3ccccc13)CCC2` is lower in survival: 95% for the first, 70% for the second.

`Cc1ccc(CNC(=O)C2CCN(c3nn4cc(-c5ccc(F)cc5)nc4s3)CC2)cc1` and `O=C(NCc1cccc(F)c1)C1CCN(c2nn3cc(-c4ccc(F)cc4)nc3s2)CC1` are the same in survival: 87% for the first, 87% for the second.

First: CC(=O)Nc1c(C)nn(-c2ccccc2)c1N1CCC(C(=O)Nc2cc(F)ccc2F)CC1
Second: O=C(NC1CC(=O)N(c2ccccc2)C1)c1ccc(S(=O)(=O)N2CCCC2)cc1 (stereo not drawn)
The survival of the first is lower: 79% for the first, 128% for the second.

Going from `Cc1ccc(O)c(NC(=O)c2cc(-c3ccccc3O)no2)c1` to `CCOc1ccc(N2CC(NC(=O)c3ccc(S(=O)(=O)N4CCCC4)cc3)CC2=O)cc1` (stereo not drawn), the survival rises from 80% to 87%.

With `CCOc1ccc(N2CC(NC(=O)c3ccc(S(=O)(=O)N4CCCCC4)cc3)CC2=O)cc1` (stereo not drawn) the survival was 79%.

In the case of `CC1CCCCN1CCCNC(=O)c1sc2ncccc2c1-n1cccc1` (stereo not drawn), the survival is reported as 25% (active).
For `O=C(NCCCN1CCN(c2ccc(F)cc2)CC1)c1sc2ncccc2c1-n1cccc1`, the survival was 37% (active).
With `O=C(NCc1cccnc1)c1cn(C2CC2)c2cc(N3CCN(C(=O)c4cccc(Cl)c4)CC3)c(F)cc2c1=O` the survival was 1% (active).
With `Cc1ccccc1Cn1c(=O)n(CCc2ccccc2)c(=O)c2c(C)c(C)sc21` the survival was -6% (active).
`Cc1sc2c(c1C)c(=O)n(CCc1ccccc1)c(=O)n2Cc1cccc(F)c1` was tested, and the survival was 16% (active).
`COc1ccc(C2CC(=O)N(Cc3ccc(F)cc3)c3ccccc3S2)cc1` (stereo not drawn) was tested, and the survival was 28% (active).
In the case of `COc1ccc(C2CC(=O)N(Cc3cccc(F)c3)c3ccccc3S2)cc1` (stereo not drawn), the survival is reported as 47% (active).
In the case of `O=C1CC(c2ccccc2)Sc2ccccc2N1Cc1ccc(F)cc1` (stereo not drawn), the survival is reported as -2% (active).
For `COc1ccc(C)c2sc(N3CCN(C(=O)c4ccco4)CC3)nc12`, the survival was 17% (active).
`COc1ccc(OC)c2sc(N3CCN(C(=O)C4CC4)CC3)nc12` was tested, and the survival was -5% (active).
`Fc1ccc(F)c(Nc2c3c(nc4ccc(Cl)cc24)CCC3)c1` was tested, and the survival was -18% (active).
In the case of `FC(F)(F)c1cccc(Nc2c3c(nc4ccc(Cl)cc24)CCC3)c1`, the survival is reported as 9% (active).
In the case of `CC(=O)Nc1c(C)nn(-c2ccccc2)c1N1CCC(C(=O)NCc2ccccc2Cl)CC1`, the survival is reported as -2% (active).
With `CC(=O)Nc1c(C)nn(-c2ccccc2)c1N1CCC(C(=O)NCc2cccc(F)c2)CC1` the survival was 6% (active).
`Cc1cccc(CNC(=O)C2CCN(c3nn4cc(-c5ccc(F)cc5)nc4s3)CC2)c1` was tested, and the survival was 47% (active).
In the case of `CC(=O)Nc1c(C)nn(-c2ccccc2)c1N1CCC(C(=O)NCc2ccc(F)cc2)CC1`, the survival is reported as -1% (active).
`O=C(NC1CC(=O)N(c2ccccc2)C1)c1ccc(S(=O)(=O)N2CCCCC2)cc1` (stereo not drawn) was tested, and the survival was 17% (active).
With `CCOc1ccc(N2CC(NC(=O)c3ccc(S(=O)(=O)N4CCOCC4)cc3)CC2=O)cc1` (stereo not drawn) the survival was 47% (active).
